Test results taken from PubChem BioAssay.
For some assays here: Results with a measured potency or affinity are listed apart. The source made the active and inactive calls.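 Rule for the calls, unless noted: active = signal rise over 3 SD above mean of control wells given weak agonist, in both repeats and first screen; inactive = the rest.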

Key:
[1] = system: TRPC4 beta (transient receptor potential cation channel C4), mouse; test: activators of mouse TRPC4 channel, confirmation, cell-based, Fluo4 calcium, HEK293 TRPC4beta/mu-opioid, duplicates, 10 µM (AID 2426;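 active = fluorescence ratio normalized to control raised more than 50% in primary screen plus both repeat runs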); settings: Fluo4 calcium fluorescence, at 10 µM; hits give high values
[2] = system: transient receptor potential cation channel C4 beta (TRPC4), mouse; test: activators of mouse TRPC4 channel, confirmation, cell-based, second round, Fluo4, HEK293 TRPC4beta/mu-opioid, 1 µM (AID 2461;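 active = primary screen active and over 50% activation in each of two duplicate runs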); settings: Fluo4 calcium fluorescence, at 1 µM; hits give high values
[3] = system: TRPC4 (transient receptor potential cation channel C4 beta), mouse; test: positive allosteric modulators of mouse TRPC4, confirmation, cell-based, second round, Fluo-4, HEK293 TRPC4beta/mu-opioid, 1 µM (AID 2554;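 active = primary screen hit whose fluorescence ratio, in both repeats, exceeds the weak agonist control mean by 3 SD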); settings: DAMGO EC20, Fluo-4 calcium flux, at 1 µM; hits give high values
[4] = system: TRPC4 beta (transient receptor potential cation channel C4), mouse; test: positive allosteric modulators of mouse TRPC4, confirmation, cell-based, Fluo-4, HEK293 TRPC4beta/mu-opioid (AID 2555;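 active = primary screen hit whose calcium fluorescence ratio, in both repeats, exceeds the weak agonist control mean by 3 SD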); settings: DAMGO EC20, Fluo-4 calcium flux, at 10 µM; hits give high values
[5] = biological target: Short transient receptor potential channel 4 (Mus musculus) (UniProt Q9QUQ5); test: inhibitors of mouse TRPC4 channel, confirmation, cell-based, Fluo4, HEK293 TRPC4beta/mu-opioid (AID 2636;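 active = calcium signal cut by more than 3 SD below the full-agonist control yet still positive, in both repeats and the earlier primary screen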); settings: DAMGO, Fluo4 calcium flux, at 10 µM; hits give high values
[6] = biological target: Short transient receptor potential channel 4 (Mus musculus) (UniProt Q9QUQ5); test: inhibitors of mouse TRPC4 channel, confirmation, cell-based, second round, Fluo4, HEK293 TRPC4beta/mu-opioid, 1 µM (AID 2637;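 active = calcium signal ratio cut to more than 3 SD under the fully stimulated control mean yet still positive, in both repeats and the primary screen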); settings: Fluo4 calcium flux, DAMGO, at 1 µM; hits give high values
[7] = biological target: Short transient receptor potential channel 4 (Mus musculus) (UniProt Q9QUQ5); test: mouse TRPC4 channel activators, dose response, cell-based, HEK293 TRPC4/mu-opioid, Fluo-4 calcium (AID 434937;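 active = primary screen activator hit with a dose response curve and TRPC4 channel activation at any tested dose; inactive = no activation, no dose response, or not a primary hit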)
[8] = biological target: Short transient receptor potential channel 4 (Mus musculus) (UniProt Q9QUQ5); test: TRPC4 positive allosteric modulators, dose response, cell-based, HEK293 TRPC4/mu-opioid, Fluo-4 calcium, EC20 DAMGO (AID 434941;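 active = earlier screen potentiator hit that boosts the TRPC4 ion channel at some dose, with a dose response; inactive = no potentiation, no dose response, or not a prior hit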;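 note: calcium entry triggered by an EC20 dose of DAMGO at the co-expressed mu-opioid receptor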)
[9] = biological target: Short transient receptor potential channel 4 (Mus musculus) (UniProt Q9QUQ5); test: mouse TRPC4 channel inhibitors, dose response, cell-based, HEK293 TRPC4/mu-opioid, Fluo-4 calcium (AID 434942;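 active = primary screen inhibitor hit that blocks the TRPC4 channel at some tested dose, yielding a dose curve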)
[10] = biological target: Short transient receptor potential channel 6 (Mus musculus) (UniProt Q61143); test: inhibition of mouse TRPC6 channel, confirmation, selectivity assay for TRPC4 inhibitor project, cell-based, HEK293, membrane potential dye, duplicate (AID 434948;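 active = active in primary screen and both duplicates, each dropping signal beyond three positive-control SD with fluorescence still positive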); settings: HEK293 TRPC6, membrane potential dye fluorescence, at 10 µM, stimulated with maximal-effect acetylcholine; hits give high values
[11] = biological target: Short transient receptor potential channel 6 (Mus musculus) (UniProt Q61143); test: activation of mouse TRPC6 channel, confirmation, selectivity assay for TRPC4 activator project, cell-based, HEK293, membrane potential dye, duplicate (AID 434950;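 active = membrane potential signal rise above negative control mean plus 3 SD in both duplicates, also active in the earlier TRPC4 screen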); settings: HEK293 TRPC6, membrane potential fluorescence, at 10 µM; hits give high values
[12] = biological target: Short transient receptor potential channel 6 (Mus musculus) (UniProt Q61143); test: TRPC6 potentiation by TRPC4 potentiator hits, confirmation, selectivity assay for TRPC4 potentiator project, HEK293 cells, membrane potential dye, duplicate (AID 434952;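 active = compound raising the membrane signal above positive-control mean plus 3 SD in both repeats, and a primary screen hit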); settings: HEK293 TRPC6, membrane potential dye fluorescence, at 10 µM, maximal acetylcholine added after compound; hits give high values
[13] = biological target: Short transient receptor potential channel 4 (Mus musculus) (UniProt Q9QUQ5); test: calcium flux activators in TRPC4/5HT1a cells, counter-screen for TRPC4 activator project, cell-based, second counter screen, HEK293 TRPC4/5HT1a, Fluo-4 (AID 434977;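 active = calcium signal rise above buffer-control mean plus 5 SD in both duplicates, and also a hit in the primary screen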); settings: Fluo-4 calcium flux, at 10 µM; hits give high values
[14] = calcium flux inhibitors in TRPC4/5HT1a cells, confirmation, counter-screen for TRPC4 inhibitor project, cell-based, second counter screen, HEK293 TRPC4/5HT1a, Fluo-4 (AID 434978;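 active = primary screen active whose calcium signal fell more than 3 SD beyond the full-serotonin control mean in both duplicate plates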;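 note: serotonin given first at submaximal then at maximal dose after compound preincubation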); settings: Fluo-4 calcium flux, at 10 µM, serotonin added to trigger calcium flux; hits give high values
[15] = system: TRPC4 (mouse), co-expressed with 5HT1a in HEK293; test: calcium flux potentiators in TRPC4/5HT1a cells, confirmation, counter-screen for TRPC4 potentiator project, cell-based, second counter screen, HEK293 TRPC4/5HT1a, Fluo-4 (AID 434979); settings: Fluo-4 calcium flux, at 10 µM, serotonin added at its EC20 dose; hits give high values
[16] = calcium flux activation in mu-opioid HEK293 cells, confirmation, counter-screen for TRPC4 activator project, cell-based, HEK293 mu-opioid receptor line (AID 449723;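 active = hit in primary screen, with calcium signal over 5 SD above buffer well mean in both duplicates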;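 note: counter screen cells carry the mu-opioid receptor alone and lack TRPC4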); settings: Fluo-4 calcium fluorescence, at 10 µM; hits give high values
[17] = calcium flux enhancement in mu-opioid HEK293 cells, confirmation, counter-screen for TRPC4 allosteric potentiator project, cell-based, HEK293 mu-opioid receptor line (AID 449724;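 active = calcium signal rise more than 3 SD above the low-dose agonist control mean, in both duplicate plates and the primary screen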); settings: Fluo-4 calcium flux, at 10 µM, compound added before EC20 DAMGO stimulus; hits give high values

Sequence of Short transient receptor potential channel 4 (Mus musculus) (Q9QUQ5 whole entry, looked up): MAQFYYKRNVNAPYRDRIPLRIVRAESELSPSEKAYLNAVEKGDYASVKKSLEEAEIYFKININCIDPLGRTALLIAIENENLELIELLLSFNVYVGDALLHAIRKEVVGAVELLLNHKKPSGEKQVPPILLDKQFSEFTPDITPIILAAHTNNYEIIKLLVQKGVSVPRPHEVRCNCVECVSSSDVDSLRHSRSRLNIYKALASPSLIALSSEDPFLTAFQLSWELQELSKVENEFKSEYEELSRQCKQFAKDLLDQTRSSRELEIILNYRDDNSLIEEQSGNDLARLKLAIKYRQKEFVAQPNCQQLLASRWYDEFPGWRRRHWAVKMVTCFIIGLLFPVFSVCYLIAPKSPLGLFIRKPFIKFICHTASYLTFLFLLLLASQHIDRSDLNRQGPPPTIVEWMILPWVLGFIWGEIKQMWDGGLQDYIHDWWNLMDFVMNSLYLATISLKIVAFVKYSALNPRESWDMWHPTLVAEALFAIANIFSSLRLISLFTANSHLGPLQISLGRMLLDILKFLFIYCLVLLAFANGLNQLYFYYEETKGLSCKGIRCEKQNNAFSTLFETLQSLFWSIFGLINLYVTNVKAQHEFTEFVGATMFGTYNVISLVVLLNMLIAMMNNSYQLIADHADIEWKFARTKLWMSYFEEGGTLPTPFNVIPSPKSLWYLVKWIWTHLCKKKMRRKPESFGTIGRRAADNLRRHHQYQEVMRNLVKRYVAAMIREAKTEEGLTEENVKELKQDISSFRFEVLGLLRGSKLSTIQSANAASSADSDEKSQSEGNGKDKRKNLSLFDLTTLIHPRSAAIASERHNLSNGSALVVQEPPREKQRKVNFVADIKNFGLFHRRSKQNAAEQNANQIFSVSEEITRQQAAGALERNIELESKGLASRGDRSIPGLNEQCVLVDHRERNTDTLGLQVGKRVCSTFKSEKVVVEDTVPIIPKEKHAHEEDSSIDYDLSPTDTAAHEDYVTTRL
Sequence of Short transient receptor potential channel 6 (Mus musculus) (Q61143 whole entry, looked up): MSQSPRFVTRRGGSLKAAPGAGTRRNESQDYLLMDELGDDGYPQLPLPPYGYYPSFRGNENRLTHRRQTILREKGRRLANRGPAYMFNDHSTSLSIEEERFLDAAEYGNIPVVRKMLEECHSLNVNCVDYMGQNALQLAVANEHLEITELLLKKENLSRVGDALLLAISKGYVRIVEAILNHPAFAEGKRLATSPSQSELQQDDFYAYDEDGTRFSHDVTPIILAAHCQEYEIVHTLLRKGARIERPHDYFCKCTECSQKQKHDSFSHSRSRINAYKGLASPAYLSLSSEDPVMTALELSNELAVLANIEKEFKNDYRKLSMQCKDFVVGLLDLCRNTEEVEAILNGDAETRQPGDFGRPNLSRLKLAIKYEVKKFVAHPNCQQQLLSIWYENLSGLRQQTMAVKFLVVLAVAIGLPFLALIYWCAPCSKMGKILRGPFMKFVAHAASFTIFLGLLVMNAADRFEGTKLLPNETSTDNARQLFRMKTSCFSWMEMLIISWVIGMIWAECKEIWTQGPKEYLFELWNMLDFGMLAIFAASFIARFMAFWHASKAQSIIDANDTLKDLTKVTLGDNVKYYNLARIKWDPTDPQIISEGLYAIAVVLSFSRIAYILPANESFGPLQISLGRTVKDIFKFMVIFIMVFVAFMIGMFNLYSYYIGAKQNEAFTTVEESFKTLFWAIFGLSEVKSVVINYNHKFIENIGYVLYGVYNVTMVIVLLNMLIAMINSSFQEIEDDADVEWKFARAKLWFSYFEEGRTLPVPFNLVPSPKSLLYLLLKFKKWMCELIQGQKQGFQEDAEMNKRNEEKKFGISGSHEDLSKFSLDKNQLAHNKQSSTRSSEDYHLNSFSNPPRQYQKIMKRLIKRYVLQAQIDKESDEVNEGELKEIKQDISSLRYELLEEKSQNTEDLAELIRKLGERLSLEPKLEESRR

CCn1c(CN2CCN(C(c3ccccc3)c3ccccc3)CC2)nc2c1c(=O)n(C)c(=O)n2C
inactive: outcome [1] | outcome [2] | outcome [3] | outcome [4] | outcome [5] | outcome [6] | outcome [7] | outcome [8] | outcome [9] | outcome [10] | outcome [11] | outcome [12] | outcome [13] | outcome [14] | outcome [16] | outcome [17]
active: potentiation [15] 18.4%

NS(=O)(=O)c1ccc(CCNCc2cc(Br)ccc2OCc2ccccc2)cc1
inactive: outcome [1] | outcome [2] | outcome [3] | outcome [4] | outcome [5] | outcome [6] | outcome [7] | outcome [8] | outcome [9] | outcome [10] | outcome [11] | outcome [12] | outcome [13] | outcome [14] | outcome [15] | outcome [16] | outcome [17]

Cc1ccc(/C=N/NC(=S)NC2CCCCC2)o1
inactive: outcome [1] | outcome [2] | outcome [3] | outcome [5] | outcome [6] | outcome [7] | outcome [8] | outcome [9] | outcome [10] | outcome [11] | outcome [12] | outcome [13] | outcome [14] | outcome [16] | outcome [17]
active: potentiation [4] 66% | potentiation [15] 85.1%

O=C(Nc1cccc(C(F)(F)F)c1)c1cccc(NS(=O)(=O)c2ccc(O)c(C(=O)O)c2)c1
inactive: outcome [1] | outcome [2] | outcome [3] | outcome [4] | outcome [5] | outcome [6] | outcome [7] | outcome [8] | outcome [9] | outcome [10] | outcome [11] | outcome [12] | outcome [13] | outcome [14] | outcome [15] | outcome [16] | outcome [17]

CC(C)c1nc(N2CCOCC2)c(C#N)c2c1CCCC2
inactive: outcome [1] | outcome [2] | outcome [3] | outcome [4] | outcome [5] | outcome [6] | outcome [7] | outcome [8] | outcome [9] | outcome [10] | outcome [11] | outcome [12] | outcome [13] | outcome [14] | outcome [15] | outcome [16] | outcome [17]

O=C(COC(=O)c1ccccc1C(=O)N1CCN(c2ccccc2)CC1)Nc1ccc(F)cc1
inactive: outcome [1] | outcome [2] | outcome [3] | outcome [5] | outcome [6] | outcome [7] | outcome [8] | outcome [9] | outcome [10] | outcome [11] | outcome [12] | outcome [13] | outcome [14] | outcome [16] | outcome [17]
active: potentiation [4] 16% | potentiation [15] 50.1%

COc1cc(/C=C2\C(=O)ON=C2c2ccccc2)cc(Cl)c1O
inactive: outcome [1] | outcome [2] | outcome [3] | outcome [4] | outcome [6] | outcome [7] | outcome [8] | outcome [9] | outcome [10] | outcome [11] | outcome [12] | outcome [13] | outcome [14] | outcome [15] | outcome [16] | outcome [17]
active: inhibition [5] 76%

Cc1ccc(Cl)cc1N1CCN(Cc2nc3ccsc3c(=O)[nH]2)CC1
inactive: outcome [1] | outcome [2] | outcome [3] | outcome [5] | outcome [6] | outcome [7] | outcome [8] | outcome [9] | outcome [10] | outcome [11] | outcome [12] | outcome [13] | outcome [14] | outcome [15] | outcome [16] | outcome [17]
active: potentiation [4] 25%

OC(CNCCC(c1ccccc1)c1ccccc1)COc1ccccc1 (stereo unspecified)
inactive: outcome [1] | outcome [2] | outcome [3] | outcome [4] | outcome [5] | outcome [6] | outcome [7] | outcome [8] | outcome [9] | outcome [10] | outcome [11] | outcome [12] | outcome [13] | outcome [14] | outcome [15] | outcome [16] | outcome [17]

Cn1ncc(C#N)c1/N=C/N(Cc1ccccc1)Cc1ccccc1
inactive: outcome [1] | outcome [2] | outcome [3] | outcome [4] | outcome [5] | outcome [6] | outcome [7] | outcome [8] | outcome [9] | outcome [10] | outcome [11] | outcome [12] | outcome [13] | outcome [14] | outcome [15] | outcome [16] | outcome [17]

Cc1ccc(S(=O)(=O)c2c(C(=O)c3ccccc3)cnc3cc4c(cc23)OCCO4)cc1
active: potentiation [15] 14.5%
inactive: outcome [1] | outcome [2] | outcome [3] | outcome [4] | outcome [5] | outcome [6] | outcome [7] | outcome [8] | outcome [9] | outcome [10] | outcome [11] | outcome [12] | outcome [13] | outcome [14] | outcome [16] | outcome [17]

Cc1ccc(NS(=O)(=O)c2cc(C(=O)N3CCc4ccccc4C3)ccc2Cl)cc1
inactive: outcome [1] | outcome [2] | outcome [3] | outcome [4] | outcome [5] | outcome [6] | outcome [7] | outcome [8] | outcome [9] | outcome [10] | outcome [11] | outcome [12] | outcome [13] | outcome [14] | outcome [16] | outcome [17]
active: potentiation [15] 9.01%

CCn1c(=O)c2cc(C(=O)N(C)c3cc(C)ccc3OC)sc2c2ccccc21
active: inhibition [5] 74%
inactive: outcome [1] | outcome [2] | outcome [3] | outcome [4] | outcome [6] | outcome [7] | outcome [8] | outcome [9] | outcome [10] | outcome [11] | outcome [12] | outcome [13] | outcome [14] | outcome [15] | outcome [16] | outcome [17]
